Results as given in PubChem BioAssay (NCI).
About 79,000 compounds went through this panel and 15% of them were active in at least one assay; those are over-represented in the sample as a whole. Active and inactive are the calls of the source. No stated cut-off is given here; in the data, active means growth inhibition above about 70%; inactive means the rest.

Legend:
[1] = NCI Yeast Anticancer Drug Screen. Data for the rad52 strain (AID 147);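 further: 0% = growth of vehicle-treated control cultures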; details: S. cerevisiae rad52 mutant growth inhibition, stronger effect = higher value
In short: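 Here a repair-compromised yeast strain receives each compound; its growth is then quantified and normalised to vehicle-only controls.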

[2] = NCI Yeast Anticancer Drug Screen. Data for the wt1 strain (AID 149);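 further: 0% = growth of vehicle-treated wt1 cultures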; details: S. cerevisiae wt1 strain (SPY 50644) growth inhibition, stronger effect = higher value
In short: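 Each compound is tested on wt1 yeast and the loss of growth versus vehicle gives the inhibition value.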

[3] = NCI Yeast Anticancer Drug Screen. Data for the rad50EPP+ strain (AID 151);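 further: 0% = growth of vehicle-treated control cultures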; details: S. cerevisiae rad50 mutant strain, stronger effect = higher value
In short: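 Read-out is yeast growth inhibition relative to vehicle; cells used were the rad50EPP+ strain.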

[4] = NCI Yeast Anticancer Drug Screen. Data for the mgt1 strain (AID 153); details: S. cerevisiae mgt1 mutant growth inhibition, stronger effect = higher value
In short: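 Measured: inhibition of mgt1 yeast growth by compound, normalized to vehicle-treated cultures.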

[5] = NCI Yeast Anticancer Drug Screen. Data for the rad50 strain (AID 155);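 further: 0% = growth of vehicle-only cultures of the same strain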; details: S. cerevisiae rad50 strain growth inhibition, stronger effect = higher value
In short: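 Vehicle-treated cultures provide the reference for the growth inhibition reported for compound-exposed, repair-deficient yeast.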

[6] = NCI Yeast Anticancer Drug Screen. Data for the mec2-1 strain (AID 157); details: S. cerevisiae mec2-1 strain, stronger effect = higher value
In short: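 Using mec2-1 yeast: add compound, measure growth, express inhibition versus vehicle-treated cultures.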

[7] = NCI Yeast Anticancer Drug Screen. Data for the rad14 strain (AID 159);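 further: 0% = growth of vehicle-treated control cultures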; details: S. cerevisiae rad14 strain growth inhibition, stronger effect = higher value
In short: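 Inhibition of growth is reported for a repair-deficient yeast mutant following compound treatment, calculated relative to cultures that received vehicle.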

[8] = NCI Yeast Anticancer Drug Screen. Data for the sgs1 mgt1 strain (AID 161);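 further: 0% = growth of cultures given vehicle only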; details: S. cerevisiae sgs1 mgt1 strain, stronger effect = higher value
In short: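 Percent growth inhibition was derived by comparing compound-exposed mutant yeast with vehicle-exposed cultures. The strain carries alterations in DNA damage repair.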

[9] = NCI Yeast Anticancer Drug Screen. Data for the CLN2oe strain (AID 163);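 further: 0% = growth of vehicle-only control cultures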; details: S. cerevisiae CLN2oe strain, stronger effect = higher value
In short: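 Whole-cell yeast growth assay. A strain engineered for altered cell-cycle control received compound, and inhibition relative to vehicle-treated cultures was recorded.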

[10] = NCI Yeast Anticancer Drug Screen. Data for the cln2 rad14 strain (AID 165);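 further: 0% = growth equal to vehicle treated cultures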; details: S. cerevisiae cln2 rad14 strain, stronger effect = higher value
In short: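 Yeast strain cln2 rad14, bearing defects in cell cycle control and DNA repair, serves as the test system; values reflect growth inhibition compared with vehicle.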

[11] = NCI Yeast Anticancer Drug Screen. Data for the bub3 strain (AID 167); details: S. cerevisiae bub3 mutant strain, stronger effect = higher value
In short: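 Mutant yeast screening strain plus compound; vehicle-treated cultures serve as the 0% inhibition reference.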

[12] = NCI Yeast Anticancer Drug Screen. Data for the wt2 strain (AID 169); details: S. cerevisiae wt2 strain growth inhibition, stronger effect = higher value
In short: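 Treated yeast vs. vehicle-treated yeast: growth inhibition determined.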

[13] = NCI Yeast Anticancer Drug Screen. Data for the mlh1 strain (AID 171);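 further: 0% = growth of vehicle-treated control cultures of the same strain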; details: S. cerevisiae mlh1 strain growth inhibition, stronger effect = higher value
In short: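 A yeast strain with a defined genetic lesion serves as the test organism. Cultures receive compound or vehicle, and growth is measured.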

[14] = NCI Yeast Anticancer Drug Screen. Data for the sgs1 strain (AID 173);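 further: 0% = growth of vehicle-only control cultures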; details: S. cerevisiae sgs1 mutant, stronger effect = higher value
In short: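 A genetically defined yeast mutant is incubated with the test compound, and its growth is compared to that of the same strain given vehicle.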

[15] = NCI Yeast Anticancer Drug Screen. Data for the mlh1 rad18 strain (AID 175); details: S. cerevisiae mlh1 rad18 strain growth inhibition, stronger effect = higher value
In short: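 Steps: expose repair-defective yeast to compound; measure growth; express inhibition against vehicle-treated controls.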

[16] = NCI Yeast Anticancer Drug Screen. Data for the rad18 strain (AID 177); details: S. cerevisiae rad18 mutant growth inhibition, stronger effect = higher value
In short: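 Measured value is growth inhibition of a yeast strain bearing a DNA repair alteration, referenced to vehicle-treated cells.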

[17] = at 5.0 µM (retest, dose inferred, filed as 0.5)
[18] = at 50.0 µM (retest, dose inferred, filed as 5.0)

Measured: growth inhibition

CCOC1=C/C(=N\Nc2ccc([N+](=O)[O-])cc2)CCC1
active: [3]; at 11.0 µM 70% | [3]; at 33.0 µM 87% | [7]; at 33.0 µM 73% | [11]; at 50.0 µM 95% | [15]; [18] 87%
inactive: [1]; at 1.2 µM 0% | [1]; at 3.7 µM 8% | [1]; at 11.0 µM 29% | [1]; at 33.0 µM 69% | [1]; at 100.0 µM 26% | [2]; at 1.2 µM 0% | [2]; at 3.7 µM 7% | [2]; at 11.0 µM 9% | [2]; at 33.0 µM 24% | [2]; at 100.0 µM 18% | [3]; at 1.2 µM 3% | [3]; at 3.7 µM 20% | [3]; at 100.0 µM 58% | [4]; at 1.2 µM 3% | [4]; at 3.7 µM 9% | [4]; at 11.0 µM 18% | [4]; at 33.0 µM 22% | [4]; at 100.0 µM 10% | [5]; at 1.2 µM 3% | [5]; at 3.7 µM 10% | [5]; [17] 17% | [5]; at 11.0 µM 22% | [5]; at 33.0 µM 30% | [5]; [18] 51% | [5]; at 50.0 µM 23.4% | [5]; at 100.0 µM 10% | [6]; at 1.2 µM 0% | [6]; at 3.7 µM 5% | [6]; [17] 1% | [6]; at 11.0 µM 19% | [6]; at 33.0 µM 31% | [6]; [18] 67% | [6]; at 50.0 µM 37.9% | [6]; at 100.0 µM 11% | [7]; at 1.2 µM 2% | [7]; at 3.7 µM 9% | [7]; at 11.0 µM 27% | [7]; at 100.0 µM 33% | [8]; [17] 10% | [8]; [18] 21% | [8]; at 50.0 µM 48.6% | [9]; at 1.2 µM -1% | [9]; at 3.7 µM -6% | [9]; at 11.0 µM 21% | [9]; at 33.0 µM 15% | [9]; at 100.0 µM -5% | [10]; [17] 5% | [10]; [18] 10% | [10]; at 50.0 µM 29.5% | [11]; at 1.2 µM -3% | [11]; at 3.7 µM 4% | [11]; [17] -1% | [11]; at 11.0 µM 11% | [11]; at 33.0 µM 15% | [11]; [18] 33% | [11]; at 100.0 µM 18% | [12]; at 1.2 µM -1% | [12]; at 3.7 µM 3% | [12]; at 11.0 µM 7% | [12]; at 33.0 µM 24% | [12]; at 100.0 µM 11% | [13]; at 1.2 µM 0% | [13]; at 3.7 µM 5% | [13]; at 11.0 µM 11% | [13]; at 33.0 µM 17% | [13]; at 100.0 µM 7% | [14]; at 1.2 µM 1% | [14]; at 3.7 µM 3% | [14]; at 11.0 µM 18% | [14]; at 33.0 µM 50% | [14]; at 100.0 µM 20% | [15]; [17] 21% | [15]; at 50.0 µM 41.7%

c1ccc2cc(NCNc3ccc4ccccc4c3)ccc2c1
active: [5]; [18] 75% | [5]; at 50.0 µM 95.8% | [8]; at 50.0 µM 95.3% | [10]; at 50.0 µM 76.9% | [11]; [18] 76% | [11]; at 50.0 µM 94.8% | [15]; at 50.0 µM 94.9%
inactive: [1]; at 1.2 µM -3% | [1]; at 3.7 µM -6% | [1]; at 11.0 µM -9% | [1]; at 33.0 µM 1% | [1]; at 100.0 µM 24% | [2]; at 1.2 µM 2% | [2]; at 3.7 µM 3% | [2]; at 11.0 µM 6% | [2]; at 33.0 µM 11% | [2]; at 100.0 µM 16% | [3]; at 1.2 µM 0% | [3]; at 3.7 µM 6% | [3]; at 11.0 µM 11% | [3]; at 33.0 µM 26% | [3]; at 100.0 µM 42% | [4]; at 1.2 µM 1% | [4]; at 3.7 µM 0% | [4]; at 11.0 µM 3% | [4]; at 33.0 µM 8% | [4]; at 100.0 µM 12% | [5]; at 1.2 µM 1% | [5]; at 3.7 µM -5% | [5]; [17] -9% | [5]; at 11.0 µM 5% | [5]; at 33.0 µM 0% | [5]; at 100.0 µM 22% | [6]; at 1.2 µM 0% | [6]; at 3.7 µM 1% | [6]; [17] 8% | [6]; at 11.0 µM 3% | [6]; at 33.0 µM 14% | [6]; [18] 46% | [6]; at 50.0 µM 69.8% | [6]; at 100.0 µM 27% | [7]; at 1.2 µM 1% | [7]; at 3.7 µM 1% | [7]; at 11.0 µM 0% | [7]; at 33.0 µM -13% | [7]; at 100.0 µM 16% | [8]; [17] 0% | [8]; [18] 46% | [9]; at 1.2 µM -3% | [9]; at 3.7 µM -3% | [9]; at 11.0 µM -6% | [9]; at 33.0 µM -1% | [9]; at 100.0 µM 6% | [10]; [17] -17% | [10]; [18] -22% | [11]; at 1.2 µM 0% | [11]; at 3.7 µM 6% | [11]; [17] 18% | [11]; at 11.0 µM -22% | [11]; at 33.0 µM 51% | [11]; at 100.0 µM 55% | [12]; at 1.2 µM -1% | [12]; at 3.7 µM 1% | [12]; at 11.0 µM 1% | [12]; at 33.0 µM 7% | [12]; at 100.0 µM 12% | [13]; at 1.2 µM 3% | [13]; at 3.7 µM 3% | [13]; at 11.0 µM 4% | [13]; at 33.0 µM -22% | [13]; at 100.0 µM 15% | [14]; at 1.2 µM 3% | [14]; at 3.7 µM 0% | [14]; at 11.0 µM 1% | [14]; at 33.0 µM 8% | [14]; at 100.0 µM 27% | [15]; [17] 12% | [15]; [18] 65% | [16]; at 1.2 µM -5% | [16]; at 3.7 µM -2% | [16]; at 11.0 µM -19% | [16]; at 33.0 µM -9% | [16]; at 100.0 µM 3%
